# Results filed as inconclusive are left out. A call without a number means that no potency is given here. Active and inactive are the calls of the source. Calls come from the whole dose curve; as a rule, active = well fitted curve in the direction sought with a large enough effect; inconclusive = small, poorly fitted or top-dose-only effect, or another doubt; inactive = no such curve, though single readings can be large; an effect the other way counts as inactive or inconclusive.
# Columns and labels:
# [1] = OV-KATE Cancer Cell Toxicity qHTS against the NCATS CANVASS Library (AID 1347345)
# In short: (§1)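 Per well, 1000 cells; exposure 72 h with compound at 11 final concentrations; readout CellTiter-Glo luminescence.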
# [2] = UWB1.289-WTBRCA1 Cancer Cell Toxicity qHTS against the NCATS CANVASS Library (AID 1347354)
# In short: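 1000 cells/well, 4 h pre-incubation 37 °C/5% CO2; 11-pnt titration; 72 h; CellTiter-Glo 15 min RT, luminescence.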
# [3] = tested on: NAD(P)H diaphorase (Clostridium kluyveri); assay: Diaphorse counterscreen qHTS: Assay Interference Panel against the NCATS CANVASS Library (AID 1347362)
# In short: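 Clostridium kluyveri diaphorase in PBS with 0.01% Tween-20 was preincubated 15 min at room temperature in the dark with compounds (11-point series). Resorufin fluorescence (ex 525/20, em 598/25) was read 5 min after adding resazurin/NADH.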
# [4] = G06 Cancer Cell Toxicity qHTS against the NCATS CANVASS Library (AID 1347368); note: nearly all actives have a fitted effect of over 60% in size; note: potency is the fitted concentration of half-maximal effect
# In short: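 ATP luminescence (CellTiterGlo) readout of cytotoxicity. Canine G06 glioma cells, 500/well, 72 hr incubation at 37C with compounds; bortezomib titration served as control.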
# [5] = qHTS for ATAD5 Antagonist screened against the NCATS CANVASS Library (AID 1347370); note: nearly all actives have a fitted effect of over 65% in size; note: potency is the fitted concentration of half-maximal effect
# In short: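 HEK293T-ATAD5 luc reporter, 2000 cells/well; 5hr attach; cpd + 10 uM 5-FUrd; 16hr 37C, 5% CO2. Readouts: CellTiter-Fluor fluorescence (1hr), then Amplite luciferase luminescence (30min RT).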
# [6] = J3T Cancer Cell Toxicity qHTS against the NCATS CANVASS Library (AID 1347371);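 note: J3T is a canine glioma cancer cell line seeded at 500 cells per well; series mostly up to about 46 µM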
# In short: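 Dog glioma J3T, 500 cells/well; cpd 11-pt qHTS; 72 hr, 37C/5% CO2; CellTiterGlo ATP luminescence readout.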
# [7] = biological target: Nuclear receptor subfamily 1 group I member 3 (Homo sapiens) (UniProt Q14994); assay: qHTS for Constitutive Androstane Receptor (CAR) Agonist screened against the NCATS CANVASS Library (AID 1347373);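 note: every well also contained 1.5 µM PK11195 alongside the test compound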; note: potency is the fitted concentration of half-maximal effect
# Nuclear receptor subfamily 1 group I member 3 (Homo sapiens), sequence (Q14994 whole entry, looked up): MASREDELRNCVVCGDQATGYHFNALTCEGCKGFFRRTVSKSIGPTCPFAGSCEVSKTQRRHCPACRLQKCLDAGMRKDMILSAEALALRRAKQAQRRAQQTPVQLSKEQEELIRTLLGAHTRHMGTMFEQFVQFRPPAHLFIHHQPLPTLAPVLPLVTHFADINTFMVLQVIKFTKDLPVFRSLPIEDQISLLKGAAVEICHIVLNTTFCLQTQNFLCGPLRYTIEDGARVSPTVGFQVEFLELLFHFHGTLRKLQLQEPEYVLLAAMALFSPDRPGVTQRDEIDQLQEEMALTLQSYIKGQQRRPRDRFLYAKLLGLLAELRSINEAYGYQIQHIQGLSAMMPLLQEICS
# In short: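 Luciferase read-out (ONE-Glo, 30 min RT) of CYP2B6-2.2kb promoter activity in double-stable HepG2-hCAR cells after 24hr compound exposure with 1.5uM PK11195 present; viability measured first by CellTiter-Fluor.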
# [8] = qHTS for Hypoxia signaling pathway (HIF-1) agonists against the NCATS CANVASS Library (AID 1347375)
# In short: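 Read-out: beta-lactamase FRET (CCF4-AM, ex 405, em 460 and 530 nm) after 2 h at room temperature. ME-180 cells stably carrying HRE-bla were treated 17 h at 37C with compounds in an 11-point concentration series.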
# [9] = DH5-alpha competent E. coli microbial cell viability qHTS against the NCATS CANVASS Library (AID 1347377); conditions: outcome: dose series up to 46.1 µM unless noted
# In short: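 Luminescent ATP read-out (BacTiter-Glo, 20 min RT) after overnight 37C culture of DH5-alpha E. coli with compounds; daunomycin control at 0.2 nM–9.2 uM final.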
# [10] = qHTS for Inflammasome Signaling Inhibitors: IL-1-beta AlphaLISA screen against the NCATS CANVASS Library (AID 1347379);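 note: human THP-1 cells primed with LPS then triggered with ATP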;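 for potency: secreted IL-1B measured as AlphaLISA emission at 615 nm; potency is the fitted concentration of half-maximal effect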
# In short: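 THP-1, 1 hr compound pre-incubation, then LPS 250 ng/mL + ATP 1.25 mM (final); 16 hr total with compound; IL-1B AlphaLISA, ex 680/em 615 nm; 11-point qHTS, up to 57.5 uM final.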
# [11] = qHTS for inhibitors of ER calcium dysfunction: SERCaMP assay screened against the NCATS CANVASS Library (AID 1347393); note: nearly all actives have a fitted effect of over 40% in size; note: potency is the fitted concentration of half-maximal effect
# In short: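 qHTS in SH-SY5Y reporter cells: 16 h compound pretreatment, 4 h thapsigargin, then secreted Gaussia luciferase measured by luminescence.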
# [12] = qHTS for inhibitors of Wild type Zika virus screened against the NCATS CANVASS Library (AID 1347396);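 note: ATP luminescence of surviving cells so rescue from viral cell killing; series mostly up to about 46 µM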
# In short: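 Using ATP-based luminescence (CellTiter Glo), this screen scores rescue of Vero 766 cells from wild-type Zika killing at 72 h post-infection. Compounds are tested in a concentration series.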
# [13] = Redox Reaction Profiling qHTS: Assay Interference Panel against the NCATS CANVASS Library (AID 1347401)
# In short: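 Quantitative HTS over an 11-point series was run in HEPES pH 7.3 with 50 mM NaCl, 200 uM DTT and 5 uM resazurin. Initial and 15-min resorufin fluorescence readings were taken.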
# [14] = A2780 Cisplatin Sensitive Ovarian Cancer Cell Toxicity qHTS against the NCATS CANVASS Library (AID 1347353); note: nearly all actives have a fitted effect of over 60% in size; note: potency is the fitted concentration of half-maximal effect
# In short: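 750 cells/well, 4 h settle; 11-pt cpd titration; 72 h, 37 °C, 5% CO2; ATPLite 10 min RT; luminescence read.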
# [15] = qHTS for activators of Nrf2/ARE signaling pathway screened against the NCATS CANVASS Library (AID 1347391); note: nearly all actives have a fitted effect of over 60% in size; note: potency is the fitted concentration of half-maximal effect
# In short: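 HepG2 ARE-bla; cpd 11-pt qHTS, 16 h 37C/5% CO2; CCF4 substrate 2 h RT; read ex 405 / em 460 + 530 nm. Viability by CellTiter-Glo luminescence, 30 min RT.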
# [16] = SW1088 Cancer Cell Toxicity qHTS against the NCATS CANVASS Library (AID 1347350); note: nearly all actives have a fitted effect of over 75% in size; note: potency is the fitted concentration of half-maximal effect
# In short: as §1
# [17] = qHTS for Hypoxia signaling pathway (HIF-1) antagonists against the NCATS CANVASS Library (AID 1347374); note: nearly all actives have a fitted effect of over 60% in size; note: potency is the fitted concentration of half-maximal effect
# In short: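 Beta-lactamase reporter under HRE control in ME-180 cells; CoCl2 stimulus (60 uM solution as added), compounds 11-pt qHTS, 17 h 37C. CCF4 dye 2 h RT, 460/530 nm emission. CellTiter-Glo viability in same wells.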
# [18] = qHTS assay for small molecule disruptors of mitochondrial membrane potential screened against the NCATS CANVASS Library (AID 1347389)
# In short: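 Red/green fluorescence ratio read-out: J-aggregates ex 540/em 590 nm, monomers ex 490/em 535 nm. HepG2, 1 hr compound treatment, then 30 min Mito-MPS dye at 37C. 11-pt qHTS concentration series.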
# [19] = KB-3-1 Cancer Cell Toxicity qHTS against the NCATS CANVASS Library (AID 1347366); note: nearly all actives have a fitted effect of over 75% in size; note: potency is the fitted concentration of half-maximal effect
# In short: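 Luminescence from CellTiter-Glo (10 min, room temperature) measured KB-3-1 viability after 72 hr compound exposure at 37C. Cells were seeded at 500/well and tested in an 11-point series.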
Compound,Potency [1],Potency [2],Potency [3],Potency [4],Potency [5],Potency [6],Potency [7],outcome [8],outcome [9],Potency [10],Potency [11],outcome [12],Potency [13],Potency [14],Potency [15],Potency [16],Potency [17],Potency [18],Potency [19]
CC(C)[C@@H]1CC(=O)c2coc3c2[C@H]1C[C@@H](C)C3=O,inactive,inactive,inactive,inactive,inactive,inactive,inactive,inactive,inactive,inactive,inactive,inactive,inactive,–,–,–,–,–,–
COc1ccc([C@@H]2c3cc4c(cc3C[C@H](C)C2C)OCO4)cc1OC (stereo not given in full),inactive,inactive,inactive,–,–,inactive,inactive,inactive,inactive,inactive,inactive,inactive,inactive,10.5 µM (active),inactive,–,–,–,–
COc1ccc([C@@H]2c3cc4c(cc3C(=O)[C@H](C)C2C)OCO4)cc1OC (stereo not given in full),inactive,inactive,–,inactive,16.6 µM (active),inactive,inactive,inactive,inactive,inactive,inactive,inactive,–,–,–,inactive,inactive,inactive,–
CC[C@H]1[C@@H](C)[C@@H](c2cc(OC)c(OC)cc2OC)[C@H](C)[C@@H](c2cc(OC)c(OC)cc2OC)[C@@]12C=C(OC)C(=O)C=C2OC,–,–,–,–,–,inactive,inactive,inactive,inactive,–,0.86 µM (active),–,inactive,9.35 µM (active),–,11.9 µM (active),–,–,–
COc1cc2c(cc1OC)[C@@H](c1ccc3c(c1)OCO3)C(C)[C@@H](C)C2=O (stereo not given in full),inactive,inactive,inactive,–,11.7 µM (active),inactive,9.33 µM (active),inactive,inactive,inactive,34.3 µM (active),–,–,–,–,–,inactive,inactive,inactive
COC(=O)[C@@]1(C)CCC[C@]2(C)c3cc(OC)ccc3CC[C@@H]12,inactive,inactive,inactive,inactive,inactive,inactive,–,inactive,inactive,inactive,inactive,inactive,inactive,inactive,inactive,–,inactive,–,inactive
O[C@H]1C=C2[C@H]3CN(Cc4cc5c(cc43)OCO5)[C@H]2C[C@@H]1O,–,inactive,inactive,6.62 µM (active),–,–,inactive,inactive,inactive,inactive,inactive,inactive,–,9.35 µM (active),inactive,inactive,13.3 µM (active),inactive,13.2 µM (active)
C[C@H](c1cnc(N)[nH]1)c1ccc(O)c2[nH]cc(-c3cnc(-c4c[nH]c5ccccc45)c(=O)[nH]3)c12,inactive,inactive,–,–,inactive,inactive,inactive,–,–,–,–,inactive,–,inactive,inactive,inactive,–,–,inactive
C=C[C@@](C)(O)CC[C@@H]1[C@@]2(C)CCCC(C)(C)[C@@H]2CC[C@@]1(C)O,inactive,inactive,inactive,inactive,inactive,inactive,inactive,inactive,–,inactive,–,inactive,inactive,inactive,inactive,–,inactive,inactive,inactive
C/C(=C\[C@H](C)C(=O)C[C@H](O)CC1CC(=O)NC(=O)C1)[C@@H]1OC(=O)CCCC/C=C/[C@@H](O)C[C@@H]1C,–,–,inactive,2.96 µM (active),7.41 µM (active),–,inactive,inactive,inactive,34.3 µM (active),inactive,inactive,inactive,2.35 µM (active),7.41 µM (active),inactive,4.2 µM (active),inactive,9.35 µM (active)
C/C1=C/[C@@H](C)[C@H](O)C/C=C/CC/C=C/C(=O)O[C@@H]1[C@H](C)C(=O)CCCC1CC(=O)NC(=O)C1,inactive,–,inactive,4.69 µM (active),20.9 µM (active),–,inactive,inactive,inactive,inactive,inactive,inactive,inactive,10.5 µM (active),–,inactive,18.8 µM (active),inactive,inactive
O=C1CCC(=O)N(O)CCCCCNC(=O)CCC(=O)N(O)CCCCCNC(=O)CCC(=O)N(O)CCCCCN1,–,inactive,inactive,8.33 µM (active),inactive,inactive,inactive,–,inactive,inactive,inactive,inactive,inactive,26.4 µM (active),inactive,inactive,inactive,inactive,–
CC1=C[C@H]2[C@H]3C(=O)C(c4ccc(O)cc4)=C[C@@]3(c3ccc(O)cc3)[C@@H]1C(=O)[C@]2(C)O,inactive,–,inactive,0.235 µM (active),inactive,–,inactive,inactive,inactive,inactive,inactive,–,inactive,0.418 µM (active),–,inactive,inactive,inactive,0.332 µM (active)
C/C=C1/C2=CCCN3C(=O)O[C@H]([C@H]1O)[C@H]23,inactive,inactive,inactive,inactive,inactive,inactive,inactive,inactive,inactive,inactive,inactive,inactive,inactive,inactive,inactive,inactive,inactive,inactive,inactive
